Measured values as given in PubChem BioAssay (NCI).
Compounds without any hit were thinned out: in the full panel of roughly 83,000, 20% have a hit.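 How to read the values: 0–100, growth inhibition (40 = 60% inhibited); 0, no net growth; -100 to 0, cell death (-40 = 40% of starting cells died; -100 = all dead).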 Values without a mark were called inactive. Activity calls are given as the source filed them. Rule for the calls: active = growth percent below 10; inactive = the rest.

Each molecule was assayed on A498 renal (assay: NCI-60 one-dose screen, 48 h (100 = growth as untreated, 0 = no growth, -100 = all killed)). Details: 10 µM unless noted.
For COC(=O)c1cccc2c1N(C)c1c(cccc1C(=O)OC)CC2, the growth was 132%.
Molecule COc1ccc(/C=C2\N=C(c3ccccc3)N(C(=O)c3ccccc3O)NC2=O)cc1 has a growth of 73.6%.
For c1cc2[nH]ncc2cc1-c1nc2ccc3[nH]ncc3c2c2c1CCC2, the growth was -3.31% (active).
For O=C(Oc1ccccc1[N+](=O)[O-])C1CCCN1C(=O)OCc1ccccc1 (centres undefined), the growth was 95.5%.
COc1ccc(CCNC2=CC(=O)CCC2)cc1OC showed a growth of 105%.
Molecule O=C(Nc1ccncc1)C(=O)c1cn(S(=O)(=O)c2ccc(Cl)cc2)c2ccccc12 has a growth of 53.6%.
O=C(Nc1cccc(-n2cc(-c3ccncc3)c(-c3ccc(Cl)c(O)c3)n2)c1)Nc1ccc(Cl)c(Cl)c1 was tested, and the growth was 31.1%.
Molecule O=C(Nc1ccncc1)C(=O)c1cn(S(=O)(=O)c2ccccc2F)c2ccccc12 has a growth of 49.7%.
In the case of O=C(c1ccccc1)C1OC1c1ccc([N+](=O)[O-])cc1 (centres undefined), the growth was 110%.
Work on Cc1ccc(Cc2c(C=O)nc(N)[nH]c2=O)c2ccccc12 yielded a growth of 118%.
CCN(CC)CCOC(=O)C(c1ccccc1)(c1ccccc1)C(C)C gave a growth of 70.5%.
Work on COc1ccc(C(=O)N2NC(=O)/C(=C/c3cn(-c4ccccc4)nc3-c3ccccc3)N=C2c2ccccc2)cc1 yielded a growth of 77.6%.
CC(C)(C)OC(=O)NC(CSCc1ccccc1)C(=O)ON1C(=O)CCC1=O (centres undefined) gave a growth of 110%.
In the case of COc1ccc(C2=C(c3cc(OC)c(OC)c(OC)c3)C(=O)CC2)cc1, the growth was -4.31% (active).
COc1ccc(C(=O)N2NC(=O)/C(=C/c3ccccc3F)N=C2c2ccccc2)cc1 showed a growth of 104%.
C/C(=C\c1ccc(OCC(=O)O)c(Cl)c1Cl)[N+](=O)[O-] gave a growth of 113%.
For COc1ccc(-c2cc3c(OC)c(OC)c(OC)cc3oc2=O)cc1, the growth was 34.2%.
With COc1ccc(Nc2ncccc2C(=O)NCc2cn(Cc3cccc(Oc4ccccc4)c3)nn2)c(OC)c1 the growth was -3.05% (active).
With CC(=O)Nc1scc[n+]1Cc1ccccc1 the growth was 112%.
In the case of COc1cc2c(c(OC)c1OC)-c1ccc(N)c(=O)cc1[C@@H](NC(C)=O)CC2, the growth was -12.7% (active).
O=C([O][Sn]([O]C(=O)c1ccccn1)([c]1ccccc1)[c]1ccccc1)c1ccccn1 showed a growth of 101%.
Work on COC(OC)c1ccccc1 yielded a growth of 132%.
With Fc1ccc(Nc2nc(NCCNc3ccnc4cc(Cl)ccc34)nc(N3CCOCC3)n2)cc1 the growth was 8.73% (active).
COc1ccc(-c2nc3sc(-c4cc(OC)c(OC)c(OC)c4)nn3c2/C=C2/C(=O)Nc3ccc(F)cc32)cc1 was tested, and the growth was 96.7%.
Work on Cc1ccc(S(=O)(=O)n2cc(C(=O)C(=O)Nc3ccncc3)c3ccccc32)cc1 yielded a growth of 74.1%.
With COc1ccc(Nc2ncccc2C(=O)NCc2cn(Cc3cccc(Oc4ccccc4)c3)nn2)cc1 the growth was 27.5%.
CC1=C(C#N)C(=O)NC(C)C1 (centres undefined) was tested, and the growth was 104%.
Cc1cc(C2=NNC(=O)Cc3cc4c(cc32)OCCO4)cc(C)c1N showed a growth of 24.2%.
For CCOC(=O)C1=C(C)NC(C)=C(C(=O)OCC)C1(C)C, the growth was 108%.
Molecule O=C(Nc1ccncc1)C(=O)c1cn(S(=O)(=O)c2ccc(Br)cc2)c2ccccc12 has a growth of 47.3%.
CC1CCC(C)N(C)C1 (centres undefined) showed a growth of 76.5%.
Molecule CCC(C)/C(=C\C#N)NCCCN/C(=C/C#N)C(C)CC (centres undefined) has a growth of 124%.
For CC1(c2ccc(Cl)cc2)OC(=O)CC(=O)O1, the growth was 101%.
Work on CCN(CC)CCOc1ccc(Cl)c(C)c1 yielded a growth of 103%.
With Nc1cccc(Cl)c1N the growth was 114%.
With O=[N+]([O-])c1cc(Cl)c2[nH]c3c(Cl)cc([N+](=O)[O-])cc3c2c1 the growth was -26.6% (active).
Molecule CSc1nc2c(c(=O)[nH]1)C(c1ccc(C)cc1)C=C(C(=O)O)N2 (centres undefined) has a growth of 93.1%.
COc1cc(/C=C/C(=O)/C=C/c2cc(OC)c3c(c2)OCO3)cc2c1OCO2 was tested, and the growth was 117%.
Work on Oc1ccccc1/C=N/NC(=S)NC1CC2C=CC1C2 (centres undefined) yielded a growth of 96.2%.

The molecules below were run on CCRF-CEM leukemia in the same assay as above. Details: 10 µM unless noted.
COC(=O)c1cccc2c1N(C)c1c(cccc1C(=O)OC)CC2 showed a growth of 89%.
With c1cc2[nH]ncc2cc1-c1nc2ccc3[nH]ncc3c2c2c1CCC2 the growth was 30.2%.
For O=C(Nc1cccc(-n2cc(-c3ccncc3)c(-c3ccc(Cl)c(O)c3)n2)c1)Nc1ccc(Cl)c(Cl)c1, the growth was 13.7%.
Work on O=C(c1ccccc1)C1OC1c1ccc([N+](=O)[O-])cc1 (centres undefined) yielded a growth of 35.1%.
Work on Cc1ccc(Cc2c(C=O)nc(N)[nH]c2=O)c2ccccc12 yielded a growth of 80%.
CCN(CC)CCOC(=O)C(c1ccccc1)(c1ccccc1)C(C)C gave a growth of 86.4%.
For CC(C)(C)OC(=O)NC(CSCc1ccccc1)C(=O)ON1C(=O)CCC1=O (centres undefined), the growth was 96.7%.
CC(=O)Nc1scc[n+]1Cc1ccccc1 showed a growth of 90.1%.
Molecule COc1cc2c(c(OC)c1OC)-c1ccc(N)c(=O)cc1[C@@H](NC(C)=O)CC2 has a growth of 21.6%.
Molecule O=C([O][Sn]([O]C(=O)c1ccccn1)([c]1ccccc1)[c]1ccccc1)c1ccccn1 has a growth of 18.1%.
COC(OC)c1ccccc1 was tested, and the growth was 119%.
Molecule Fc1ccc(Nc2nc(NCCNc3ccnc4cc(Cl)ccc34)nc(N3CCOCC3)n2)cc1 has a growth of 49.1%.
COc1ccc(-c2nc3sc(-c4cc(OC)c(OC)c(OC)c4)nn3c2/C=C2/C(=O)Nc3ccc(F)cc32)cc1 showed a growth of 20.6%.
In the case of CCOC(=O)C1=C(C)NC(C)=C(C(=O)OCC)C1(C)C, the growth was 94.4%.
Molecule CC1CCC(C)N(C)C1 (centres undefined) has a growth of 93.9%.
CCC(C)/C(=C\C#N)NCCCN/C(=C/C#N)C(C)CC (centres undefined) showed a growth of 97.4%.
Work on CC1(c2ccc(Cl)cc2)OC(=O)CC(=O)O1 yielded a growth of 100%.
With Nc1cccc(Cl)c1N the growth was 71%.
For O=[N+]([O-])c1cc(Cl)c2[nH]c3c(Cl)cc([N+](=O)[O-])cc3c2c1, the growth was -39.9% (active).
For Oc1ccccc1/C=N/NC(=S)NC1CC2C=CC1C2 (centres undefined), the growth was 49.5%.
